ssDAF-12 act: S. stercoralis DAF-12 activation, primary screen. HEK293 ssDAF-12/GRIP1 lit1-tk-luc reporter, luminescence; % of 3 µM dafachronic acid response. activation, % at 6.8 µM. 1% of 370,000 active;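 active means activation above the mean over all tested compounds plus 3 SD, cut at about 0.9% in these data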;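 further: 0% = DMSO-only wells and 100% = 3 µM delta7-dafachronic acid wells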
DAX1 inh-1: inhibitors of human orphan nuclear receptor DAX1 (NR0B1); HEK293 Gal4-DAX1 luciferase reporter, luminescence; inhibition, % at 6.75 µM; 0.99% of 340,000 active;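 active means inhibition above the mean over all tested compounds plus 3 SD, cut at about 4.2% in these data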;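 further: 0% = DAX1-transfected cells with DMSO and 100% = empty-vector control cells with DMSO; inhibition shows as a rise in luminescence from relieved DAX1 repression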
Target sequence (P51843 207-470 limits assumed): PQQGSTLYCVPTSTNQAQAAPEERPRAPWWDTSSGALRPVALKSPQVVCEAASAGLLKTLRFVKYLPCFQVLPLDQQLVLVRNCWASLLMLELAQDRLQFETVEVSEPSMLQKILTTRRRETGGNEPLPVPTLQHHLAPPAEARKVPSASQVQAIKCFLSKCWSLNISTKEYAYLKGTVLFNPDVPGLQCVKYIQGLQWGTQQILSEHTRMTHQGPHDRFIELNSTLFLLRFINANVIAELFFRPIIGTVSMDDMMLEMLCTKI
NR1D1 modulator: modulates human Rev-erb alpha binding to DNA; P20393; Rev-erbα–FITC-DNA binding, fluorescence polarization, 90 min; activity, % at 10 µM; 0.79% of 370,000 active;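 active means activity above about 14%, limit read from the data; passing the limit was not always enough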;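 further: 0% = DMSO wells with 35 nM protein and 100% = DMSO wells with 750 nM protein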
hcDAF12 agonist: activators of H. contortus DAF-12 nuclear receptor | 1.4% of 370,000 active | AID 652067 | HEK293 hcDAF-12 lit1-tk-luc reporter, luminescence; 0% DMSO, 100% Δ7-dafachronic acid | activation, % at 6.8 µM;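 active means activation above the mean of all tested compounds plus 3 SD, cut at about 5.5% in these data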;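 further: 100% = response to 3 µM Δ7-dafachronic acid high control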
hgDAF12 agonist: activates the H. glycines DAF-12 receptor ligand-binding domain; HEK293 GAL4-hgDAF12 UAS-luciferase reporter, agonist luminescence; normalized to butyrate control; activation, % at 6.8 µM; 1.8% of 370,000 active; AID 687014;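 active means activation above a cutoff set at the mean of all screened compounds plus 3 SD, cut at about 10% in these data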;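 further: 0% = DMSO wells and 100% = sodium butyrate wells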
DAX1 inh-2: inhibitors of DAX1 repression of SF-1 activated StAR promoter | HEK293T StAR-luciferase reporter, SF-1/DAX-1 repression relief | inhibition, % at 6.8 µM | 1.1% of 370,000 active | AID 652010;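 active means inhibition above the mean over all tested compounds plus 3 SD, cut at about 3.6% in these data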;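 further: 0% = DAX-1 cells with DMSO and 100% = cells lacking DAX-1 with DMSO; higher inhibition means more luminescence from relief of DAX-1 repression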
NR1D1 mod conf: Rev-erb alpha (human) modulation, hit confirmation; shares compounds with NR1D1 modulator; Rev-erb alpha FITC-DNA binding, fluorescence polarization, 90 min; activation, % at 25 µM; 61% of 3,000 active;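 active means activation at or above a set limit, or at least 3 SD above the negative control mean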;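 further: 0% = 35 nM protein with DMSO and 100% = 750 nM protein high control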
RORg DNA counter: counter-screen for Rev-erb alpha modulators: RORgamma DNA binding; AID 1259320; 8% of 910 active; purified RORgamma protein-FITC-DNA binding, fluorescence polarization; shares compounds with NR1D1 modulator; IC50, µM;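 active means Compounds whose fitted half-maximal concentration for disrupting protein-DNA binding is below 10 micromolar; the record names Rev-erb in its text, so the target is in doubt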
Starred values were filed as active, the others as inactive; i = inactive; . = no result given. Most compounds without a hit are left out; they make up all but 4.8% or so of the library.

SMILES | ssDAF-12 act | DAX1 inh-1 | NR1D1 modulator | hcDAF12 agonist | hgDAF12 agonist | DAX1 inh-2 | NR1D1 mod conf | others
Cc1sc2ncnc(SCC(=O)N3c4ccccc4Sc4ccc(Cl)cc43)c2c1C | 0 | 1 | 132* | 2 | 2 | 0 | 17*
CCn1c(SCC(=O)c2c[nH]c3ccccc23)nnc1-c1cccs1 | 0 | 1 | 102* | 1 | -1 | 0 | 112* | RORg DNA counter=>40
COc1cc(NC(=O)c2ccccc2)c(C)cc1NC(=O)CSc1nnc(-c2cnccn2)n1-c1ccc(C)cc1 | -1 | . | -5 | -1 | -3 | -2 | .
COc1ccc2c(C)cc(SCC(=O)Nc3cccnc3Cl)nc2c1 | 1 | 1 | 59* | 1 | -3 | 0 | 69* | RORg DNA counter=i
CCOc1ccc(S(=O)(=O)c2c[nH]c3ccc(C)cc3c2=O)cc1 | -1 | 1 | 31* | 1 | 0 | 0 | 20*
Cn1cc(Br)c(C(=O)NNC(=O)c2ccccc2)n1 | -2 | 0 | -5 | -2 | 0 | 0 | .
CC(CCN1CCC(C(O)(c2ccccc2)c2ccccc2)CC1)Oc1cccc(Cl)c1 (stereo not drawn) | -1 | . | 7 | 4 | 0 | 0 | .
O=c1c2sc3nc(N4CCOCC4)c4c(c3c2ncn1C(c1ccccc1)c1ccccc1)CCCC4 | -2 | 0 | 30* | -1 | 0 | 0 | 27*
Cc1ccc(-c2oc3ncnc(N)c3c2-c2ccc(C)cc2)cc1 | -2 | 0 | 20* | -2 | 2 | -1 | 8
COC(=O)C1=C(C)N(C)C(=NCc2ccccc2)NC1c1ccccc1C(F)(F)F (stereo not drawn) | -1 | . | 2 | -1 | -2 | 1 | .
CCc1cc2cc(C)cc(C)c2nc1SCC(=O)N1CCCC1 | -1 | 0 | 58* | 0 | 2 | 0 | 41* | RORg DNA counter=>40
O=[N+]([O-])c1ccc(N/N=C/c2sc(N3CCOCC3)nc2-c2ccccc2)c(S(=O)(=O)Nc2ccccc2Cl)c1 | -1 | 4 | 24* | 2 | -1 | 0 | 2
CC(=O)c1ccc(NC(=O)[C@@]2(CC(=O)O)CC(/C=C/c3ccccc3)=NO2)cc1 | -1 | 0 | -2 | 0 | -1 | 0 | .
CCc1nnc(NC(=O)c2oc3ccc(Br)cc3c2C)s1 | 0 | 1 | 42* | 2 | 2 | 1 | 40* | RORg DNA counter=>40
O=c1oc2ccccc2n1CCCCCn1c(=O)oc2ccccc21 | -1 | 0 | 0 | -1 | -2 | 0 | .
Cn1c(C(=O)NCc2cccs2)cc2c(=O)n(C)c3ccccc3c21 | -1 | 2 | 33* | 1 | 1 | 0 | 18*
O=C(c1ccccc1)N1CCC(Oc2cccnc2)CC1 | -2 | . | 1 | -1 | 1 | 3 | .
Cc1cc(C)cc(NC(=O)CCc2nc3sc4c(c3c(=O)[nH]2)CCCC4)c1 | -1 | 1 | 30* | 4 | 9 | 3 | 8
COc1ccc(C2Nc3ccc(Br)cc3C(c3ccccc3)N2CC(=O)O)cc1 (stereo not drawn) | -1 | 0 | 18* | 1 | -1 | 0 | 11
CC(C)=Cc1oc2ccc([N+](=O)[O-])cc2c1N1CCOCC1 | -2 | -1 | -3 | -1 | -1 | 0 | .
CC(=O)Oc1cccc(N2C(=O)c3ccc(C(=O)O)cc3C2=O)c1 | -1 | -1 | 2 | 3 | 2 | 0 | .
Cc1ccc(-c2cc(-c3nnc(SCC(=O)Nc4ccccc4-c4ccccc4)n3N)[nH]n2)cc1 | -2 | . | -2 | -2 | 0 | -2 | .
CCOC(=O)C(C)Sc1cc(CS(=O)(=O)c2ccccc2)nc(-c2ccccc2)n1 (stereo not drawn) | -1 | 0 | 29* | 1 | 1 | -1 | 36* | RORg DNA counter=>40
CCCCOc1ccc(-c2nnc(-c3ccncc3)o2)cc1 | 0 | 0 | -3 | 1 | 8 | 1 | .
Cc1ccc(C)c(OCc2nnc(NC(=O)c3ccc4c(c3)OCO4)s2)c1 | -1 | 1 | 30* | -2 | -1 | 0 | 10
SMILES | ssDAF-12 act | DAX1 inh-1 | NR1D1 modulator | hcDAF12 agonist | hgDAF12 agonist | DAX1 inh-2 | NR1D1 mod conf | others
CC(=O)C1(C(=O)Nc2cc(C)cc(C)c2)CC(c2ccccn2)=NO1 (stereo not drawn) | 1 | . | -1 | 6 | 0 | -1 | .
COC(=O)[C@]12C[C@H](CC(=O)NCC3CCCCC3)C(=O)N(Cc3ccc4c(c3)OCO4)C1=C[C@H](C(C)C)O[C@@H]2C1CC1 | -1 | . | 4 | -1 | 2 | 1 | .
COc1ccc(C)cc1NC(=O)c1cc2c(=O)n3ccccc3nc2n1C | -1 | 1 | 23* | -1 | -1 | 0 | 55* | RORg DNA counter=>40
N#Cc1ccc(-c2cccnc2)nc1SCC(=O)c1ccccc1 | -1 | 1 | 23* | 0 | 6 | 0 | 30*
FC(F)(F)c1ccc(-c2nc3ccccc3s2)cc1 | -1 | . | -2 | 0 | -6 | -2 | .
Cc1cccc(C)c1NC(=O)C1CCCN1S(=O)(=O)c1cccc2cccnc12 (stereo not drawn) | -1 | . | -2 | -1 | -1 | -1 | .
COC(=O)C1=C(C)N(Cc2cccc(C(F)(F)F)c2)C(=NCc2ccccc2C(F)(F)F)NC1c1ccc(Cl)cc1 (stereo not drawn) | -1 | . | 2 | -2 | 2 | -1 | .
Cc1ccccc1CNC(=O)C1C2C=CC3(CN(Cc4ccccc4)C(=O)C13)O2 (stereo not drawn) | -1 | . | -6 | 1 | 1 | 0 | .
COc1ccccc1N1CCN(c2ccc(N3C(=O)CCC3=O)cc2[N+](=O)[O-])CC1 | -1 | -1 | 2 | 0 | 1 | 0 | .
C[C@H]1COc2cccc(F)c2S(=O)(=O)N1C | -2 | . | -1 | -1 | 0 | 1 | .
CC1=NN(c2ccccc2)C(=O)C1C(=O)c1ccccc1 (stereo not drawn) | -1 | 1 | 1 | -1 | -2 | 1 | .
Nc1ccc(-c2nc3ccc(N)cc3[nH]2)cc1 | -2 | -1 | 0 | -1 | -2 | 1 | .
COC(=O)c1cccc(Cn2ccc3ccc(-c4ccc5ccn(C(=O)c6ccc(C)cc6)c5c4)cc32)c1 | -1 | . | 46* | 0 | -2 | -1 | 64* | RORg DNA counter=>40
COC(=O)c1sc(NC(=O)C(C)C)c(C(=O)OC)c1C | -1 | 0 | 22* | 0 | -2 | -1 | 5
CN1C(=O)C[C@@](C#N)(C(=O)NCC(F)(F)F)[C@H]1c1ccccc1 | -1 | . | 4 | 3 | 3 | 0 | .
COc1ccc(C(=O)Nc2sc3c(c2C(=O)NCc2ccco2)CCCC3)cc1OC | -1 | 3 | 26* | 1 | -1 | -1 | 13
COc1cc(C=Cc2nnc3c4ccccc4cnn23)cc(OC)c1OC | -1 | -1 | 50* | -2 | -1 | -1 | 36* | RORg DNA counter=>40
